Screening data: PubChem, several laboratories
Shown are actives, neighbours in structure and some others; about 2.6% of the full set was active somewhere.
TROY signal inh = blocks TROY-dependent signaling in reporter cells; inhibition, % at 10 µM; Q293 LMP1-TROYcd NF-kB luciferase reporter, 4 h; 360,000 compounds, 0.98% hits;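 active = compounds whose plate-normalised and pattern-corrected inhibition of the luciferase reporter signal at the single screening dose is 50% or more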
CF NFkB inh = blocks PAF-induced NF-kB reporter in cystic fibrosis cells; KKLEB NF-kB-GFP reporter, GFP fluorescence overnight; inhibition, % at 5 µM; 360,000 compounds, 0.86% hits; AID 588850;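 active = at least 50% inhibition at 5 µM, scaled per plate between neutral and stimulator controls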;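 note: PAF is a Pseudomonas aeruginosa culture filtrate used as stimulus; plate controls were PAF-stimulated DMSO wells for no effect and unstimulated DMSO wells for full effect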
LGR2 inh = blocks bursicon-induced cAMP signaling via Drosophila LGR2; HEK293 LGR2, CRE-luciferase, bursicon-stimulated, 4 h; inhibition, % at 9.99 µM; 380,000 compounds, 0.35% hits;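 active = drop in luminescence signal, shown as inhibition above about 50% in the replicate tests, limit read from the data, passing the limit was not always enough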;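 note: agonist challenge used bursicon conditioned medium at about half maximal strength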
TWEAK-Fn14 inh = blocks TWEAK-Fn14 interaction in a reporter cell assay. AID 1159606. TWEAK-stimulated Fn14 reporter cells, luciferase luminescence, 8 h. inhibition, % at 10 µM. 360,000 compounds, 2% hits; in the data active = inhibition above about 50%
KKLEB cytotox = CF airway cell cytotoxicity counter-screen; KKLEB CF airway cells viability, ATPlite luminescence, overnight; active compounds read low; cells stimulated with P. aeruginosa culture filtrate; activity change (cytotoxicity), % at 5 µM; 360,000 compounds, 0.36% hits; AID 602141;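 active = corrected activity change at or below -50% at 5 µM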
EWS-Fli inh = inhibitors of EWS/Fli oncoprotein transcriptional activity; inhibition, % at 12.6 µM; A673 NR0B1-luciferase reporter, viability-normalised; 350,000 compounds, 0.67% hits;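 active = mean inhibition of at least 50% after viability correction, with every replicate also passing that limit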;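 note: firefly luciferase signal divided by Alamar Blue viability fluorescence both relative to DMSO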
Numbers without * were called inactive.

Results for COc1ccccc1C=NN=C(NN=Cc1ccccc1OC)NN=Cc1ccccc1OC ?
TROY signal inh: 56*; CF NFkB inh: 34; LGR2 inh: 46; TWEAK-Fn14 inh: 101*; KKLEB cytotox: -4; EWS-Fli inh: 4

What do the screens show for `O=C1C=CC2(O[C@H](c3ccccc3)[C@@H](c3ccccc3)O2)[C@H](Sc2ccccc2O)C1`?
TROY signal inh: 80*; CF NFkB inh: 89*; LGR2 inh: 99*; TWEAK-Fn14 inh: 105*; KKLEB cytotox: -86*; EWS-Fli inh: 68*

Results for CC(C)(C)n1nnnc1C(c1ccc(Cl)cc1)N1CCCc2ccccc21 (stereo unspecified) ?
TROY signal inh: -4; CF NFkB inh: 19; TWEAK-Fn14 inh: 14; KKLEB cytotox: -20

Results for Cc1ccc(CNC(=O)CN(CCc2ccccc2)S(C)(=O)=O)cc1 ?
TROY signal inh: -3; CF NFkB inh: -8; LGR2 inh: -11; TWEAK-Fn14 inh: -4; KKLEB cytotox: 18; EWS-Fli inh: 1

Results for Cn1cccc1/C=N/NC(=O)c1sc2ccccc2c1Cl ?
CF NFkB inh: -12; TWEAK-Fn14 inh: 51*; KKLEB cytotox: 7

What do the screens show for `CCc1cccc2c(C(=O)CN3C(=O)NC4(CCCCCC4)C3=O)c[nH]c12`?
TROY signal inh: -44; CF NFkB inh: 1; LGR2 inh: -16; TWEAK-Fn14 inh: -114; KKLEB cytotox: -26; EWS-Fli inh: 45

Results for CC(C)CCCCCCCCCCCCC(=O)NCC(=O)NC1C(C)OC(Nc2ncnc3nc[nH]c23)C(O)C1O (stereo unspecified) ?
TROY signal inh: 77*; CF NFkB inh: 83*; TWEAK-Fn14 inh: 97*; KKLEB cytotox: -17; EWS-Fli inh: 23

What do the screens show for `COc1ccc(OC2C(=O)N(Cc3ccc4c(c3)OCO4)C2c2cccs2)cc1` (stereo unspecified)?
TROY signal inh: 37; CF NFkB inh: -9; LGR2 inh: 22; TWEAK-Fn14 inh: 61*; KKLEB cytotox: -10

How did O=C(CSc1nnc(Nc2ccccc2)s1)Nc1cccc(S(=O)(=O)N2CCCCC2)c1 do in these assays?
TROY signal inh: -2; CF NFkB inh: 11; LGR2 inh: 3; TWEAK-Fn14 inh: 51*; KKLEB cytotox: -9; EWS-Fli inh: 0

Results for COc1cc(/C=N\NC(=O)c2ccc(C)nc2)ccc1OC(=O)c1cccc(F)c1 ?
TROY signal inh: 15; CF NFkB inh: -3; LGR2 inh: -17; TWEAK-Fn14 inh: 72*; KKLEB cytotox: 8; EWS-Fli inh: -11

What do the screens show for `COc1ccccc1-c1cccc(-c2nc(C(=O)N3CCCCC3)cc3c2[C@H](CCO)N([S@@](=O)C(C)(C)C)C3)c1`?
LGR2 inh: -27; EWS-Fli inh: 0

How did CS(=O)(=O)N(CCc1ccccc1)CC(=O)N1CCN(c2ccccc2F)CC1 do in these assays?
TROY signal inh: -14; CF NFkB inh: 2; TWEAK-Fn14 inh: 84*; KKLEB cytotox: 1

How did C[C@H]1CN([C@@H](C)CO)S(=O)(=O)c2ccc(-c3cncnc3)cc2O[C@H]1CN(C)C(=O)c1ccc2c(c1)OCO2 do in these assays?
LGR2 inh: -3; EWS-Fli inh: 2

How did CC(=O)Nc1cccc(NS(=O)(=O)Cc2ccc(Cl)cc2)c1 do in these assays?
TROY signal inh: -10; CF NFkB inh: 4; TWEAK-Fn14 inh: -17; KKLEB cytotox: 5

How did CNC[C@@H]1OCCCC[C@H](C)Oc2ccc(NS(=O)(=O)c3ccc(C)cc3)cc2C(=O)N([C@H](C)CO)C[C@@H]1C do in these assays?
LGR2 inh: -3; EWS-Fli inh: 1

Results for CN1CCN(C(=O)C[C@@H]2CC[C@@H]3[C@H](COC[C@@H](O)CN3Cc3cccc(-c4ccncc4)c3)O2)CC1 ?
LGR2 inh: -4; EWS-Fli inh: 16

How did CCCN(CCC)c1ncnc2c1cnn2-c1ccc(OC)cc1 do in these assays?
TROY signal inh: 62*; CF NFkB inh: -10; TWEAK-Fn14 inh: 53*; KKLEB cytotox: -4

Results for CCC(C)NC(=O)N[C@@H](Cc1ccccc1)C(=O)O (stereo partly specified) ?
TROY signal inh: 18; CF NFkB inh: 13; TWEAK-Fn14 inh: -13; KKLEB cytotox: -85*

How did c1ccc(-c2noc(-c3ccco3)n2)nc1 do in these assays?
TROY signal inh: -16; CF NFkB inh: 2; TWEAK-Fn14 inh: 53*; KKLEB cytotox: 1

What do the screens show for `O=C(CC1CC1)N1CC(=O)N2[C@H](C1)[C@H](c1ccc(/C=C/c3ccccc3)cc1)[C@@H]2CO`?
LGR2 inh: 18; EWS-Fli inh: -5

What do the screens show for `Cc1ccc(S(=O)(=O)Nc2ccc3c(c2)C(=O)N([C@H](C)CO)C[C@@H](C)[C@@H](CN(C)Cc2ccc(C(=O)O)cc2)OCCCC[C@H](C)O3)cc1`?
LGR2 inh: -21; EWS-Fli inh: -33

How did COc1ccc(NC(=O)N(C)C[C@@H]2Oc3c(NC(=O)C4CCOCC4)cccc3C(=O)N([C@@H](C)CO)C[C@H]2C)cc1 do in these assays?
LGR2 inh: -4; EWS-Fli inh: 9

What do the screens show for `CC(=O)C(C(C)=O)c1c(Cl)c(O)c(O)c2c(C(=O)c3ccccc3)coc12`?
TROY signal inh: 41; CF NFkB inh: 34; LGR2 inh: inconclusive; TWEAK-Fn14 inh: 76*; KKLEB cytotox: -26

What do the screens show for `Cc1noc(C)c1NC(=O)Nc1cccc2c1O[C@H](CN(C)Cc1ccc(Cl)c(Cl)c1)[C@@H](C)CN([C@H](C)CO)C2=O`?
LGR2 inh: -12; EWS-Fli inh: 3

How did O=[N+]([O-])CC(c1ccc(F)cc1)c1c[nH]c2ccccc12 (stereo unspecified) do in these assays?
TROY signal inh: 4; CF NFkB inh: 12; LGR2 inh: 22; TWEAK-Fn14 inh: 27; KKLEB cytotox: -8; EWS-Fli inh: 55*

What do the screens show for `O=C(C[C@@H]1C=C[C@H](NC(=O)c2ccccc2)[C@@H](CO)O1)Nc1ccc(-c2ccccc2)cc1`?
LGR2 inh: 8; EWS-Fli inh: -1

How did CCC(=O)N1[C@@H](CO)[C@@H]2c3ccccc3N(C(=O)CC(F)(F)F)C[C@@H]21 do in these assays?
LGR2 inh: -37; EWS-Fli inh: 8

Results for O=C(CN1CCOCC1)NCC[C@@H]1CC[C@H](NS(=O)(=O)c2ccc(F)cc2)[C@H](CO)O1 ?
LGR2 inh: -18; EWS-Fli inh: 0

Results for CCc1ccc(S(=O)(=O)Nc2cc(SCC(=O)O)c(O)c3ccccc23)cc1 ?
TROY signal inh: 60*; CF NFkB inh: 64*; LGR2 inh: 45; TWEAK-Fn14 inh: 83*; KKLEB cytotox: 4; EWS-Fli inh: -26

Results for O=C(Nc1nc(-c2ccc(S(=O)(=O)N3CCOCC3)cc2)cs1)c1ccccc1 ?
TROY signal inh: 53*; CF NFkB inh: 5; LGR2 inh: inconclusive; TWEAK-Fn14 inh: 85*; KKLEB cytotox: -1; EWS-Fli inh: 9

How did Cc1ccc(C(=O)Nc2cccc(NC(=O)c3ccc(C)c([N+](=O)[O-])c3)n2)cc1[N+](=O)[O-] do in these assays?
TROY signal inh: 13; CF NFkB inh: 5; LGR2 inh: -7; TWEAK-Fn14 inh: 33; KKLEB cytotox: -7; EWS-Fli inh: -15
